Source: PubChem
Only a selection was taken, and hits are over-represented in it overall.
Shiga inhibitor: A qHTS for Small Molecule Inhibitors of Shiga Toxin | Vero cells, Shiga toxin protein synthesis inhibition reporter | inhibition, % at 38.7 µM | 290,000 compounds, 9.2% hits | AID 2315, 2010; in the data active means inhibition mostly above about 28%, no sharp cut-off; inactive means mostly below about 43%
MARV entry inh: qHTS for inhibitors of binding or entry into cells for Marburg Virus. Marburg virus pseudotyped entry inhibition, cell reporter. Potency, µM (doses to about 37.8 µM), usual class: inhibitors. 300,000 compounds, 1.8% hits; calls by dose curve; tested in HEK293 cells
Vaccinia Venus: qHTS for Stage-Specific Inhibitors of Vaccinia Orthopoxvirus: Venus Reporter Primary qHTS; Potency, µM (series often up to 36.5 µM), usual class: inhibitors; 330,000 compounds, 0.46% hits; Vaccinia virus Venus reporter expression, fluorescence; calls by dose curve; tested in A549 cells; further: nearly all actives have a fitted effect of over 30% in size
Vaccinia mCherry: qHTS for Stage-Specific Inhibitors of Vaccinia Orthopoxvirus: mCherry Reporter Primary qHTS | Vaccinia virus mCherry reporter infection, fluorescence | Potency, µM (doses to about 36.5 µM), actives largely listed as inhibitors | 310,000 compounds, 0.63% hits | AID 720579, 2013; calls by dose curve; tested in A549 cells; further: nearly all actives have a fitted effect of over 35% in size
Cycloheximide cs: Cycloheximide Counterscreen for Small Molecule Inhibitors of Shiga Toxin | cell reporter, cycloheximide protein synthesis inhibition counterscreen | max response, % | 300,000 compounds, 12% hits | AID 2314, 2010; in the data active means max response mostly above about 13%, no sharp cut-off; inactive means mostly below about 14%; further: read at 38.3 µM for the half of the compounds with a filed dose
LASV entry inh: qHTS for Inhibitors of binding or entry into cells for Lassa Virus | Lassa virus pseudotype entry inhibition, cell reporter | Potency, µM (doses to about 37.9 µM), actives largely listed as inhibitors | 300,000 compounds, 1.2% hits; calls by dose curve; tested in HEK293 cells; further: nearly all actives have a fitted effect of over 50% in size
Of the large screens only hits and unclear results are named; the others gave an inactive call.

COC(=O)C1CCN(C(=O)CCCOc2ccccc2)CC1	Shiga inhibitor 42, Cycloheximide cs 20 (no result: Vaccinia Venus, Vaccinia mCherry)
CN(C)Cc1c(O)ccc2occ(C(=O)c3ccc(F)cc3)c12	MARV entry inh inconclusive, Vaccinia mCherry inconclusive
O=c1cc(-c2c(F)c(F)c(F)c(F)c2F)oc2c(F)c(F)c(F)c(F)c12	none (no result: Vaccinia Venus, Vaccinia mCherry, LASV entry inh)
CCN(CC)S(=O)(=O)c1ccc(/C=C/C(=O)Nc2ccc(F)cc2F)cc1	Shiga inhibitor 64, Cycloheximide cs 32 (no result: Vaccinia Venus, Vaccinia mCherry, LASV entry inh)
CC(=O)NC(=S)Nc1ccc2oc(-c3cc(F)c(F)cc3Cl)nc2c1	Cycloheximide cs 24
O=C(O)c1ccc(N/N=C/C(Br)=C/c2ccccc2)cc1	Cycloheximide cs 25 (no result: MARV entry inh, Vaccinia Venus, Vaccinia mCherry, LASV entry inh)
CSc1nnc(-c2ccco2)c(-c2ccco2)n1	none
COc1ccc(C2=NO[C@@H]3C(=O)N(C4CCCCC4)C(=O)[C@H]23)cc1OC	none (no result: Vaccinia Venus, Vaccinia mCherry)
CCOC(=O)N1CCN(C(=O)c2ccc3c(c2)sc2nc(-c4ccc(OC)cc4)cn23)CC1	MARV entry inh inconclusive, Vaccinia Venus inconclusive, Cycloheximide cs 25.1
CCOC(C(=O)OC[C@@H](O)CN(CC)CC)(c1ccccc1)c1ccccc1	none (no result: Shiga inhibitor, Vaccinia Venus, Vaccinia mCherry, Cycloheximide cs, LASV entry inh)
COc1ccccc1OCCn1nnc2ccccc21	Shiga inhibitor 103.5, Cycloheximide cs 34.1, LASV entry inh inconclusive
CCOC(=O)N1CCN(S(=O)(=O)c2ccc(C(=O)N(CCN(CC)CC)c3nc4ccc(C)cc4s3)cc2)CC1	MARV entry inh inconclusive, Cycloheximide cs 23
N#Cc1ccc(-n2c(-c3ccccc3)nnc2-c2ccccc2)cc1C#N	MARV entry inh inconclusive, Vaccinia mCherry inconclusive, Cycloheximide cs 30
Cc1ccccc1-n1ncc(C(C)NC(=O)c2ccco2)c1C (stereo not drawn)	Shiga inhibitor 55, Cycloheximide cs 29
COc1cc(Cl)c(C)cc1NC(=O)c1cc(S(=O)(=O)N2CCCC2)ccc1F	none (no result: Shiga inhibitor, MARV entry inh, Cycloheximide cs)
O=C(CCl)Nc1ccc(N=Nc2ccccc2)cc1	Shiga inhibitor 105.7, MARV entry inh inconclusive, Cycloheximide cs 128.1, LASV entry inh inconclusive (no result: Vaccinia Venus, Vaccinia mCherry)
COc1ccc(NC(=O)Cn2c(=O)n(Cc3nc(-c4ccccc4)no3)c(=O)c3ccccc32)cc1Cl	Vaccinia mCherry inconclusive (no result: Shiga inhibitor, MARV entry inh, Cycloheximide cs)
COc1ccccc1CNC(=O)c1ccc(C)c(-n2cnc3cccnc32)c1	none (no result: Shiga inhibitor, MARV entry inh, Cycloheximide cs)
COC(=O)C1=C(C(=O)OC)[C@@H]2N(C)c3ccccc3[C@@]23CCC(=O)N(CCCOC(C)C)C3=N1	none (no result: Shiga inhibitor, Vaccinia Venus, Vaccinia mCherry, Cycloheximide cs, LASV entry inh)
CC(=O)c1cccc(NC(=O)c2ccc3c(c2)CCN3S(=O)(=O)c2ccccc2)c1	Cycloheximide cs 24, LASV entry inh inconclusive
CC(=O)Nc1ccc(C(=O)Nc2nc(-c3ccccn3)cs2)cc1	none (no result: MARV entry inh, Vaccinia Venus, Vaccinia mCherry, LASV entry inh)
Cc1ccc(C)c(NC(=O)CCc2c(C)n(C)c3cc(-c4ccccc4C)nn3c2=O)c1	none (no result: Shiga inhibitor, MARV entry inh, Cycloheximide cs)
O=C1NC(=S)N(c2ccc(F)cc2)C(=O)/C1=C/c1ccccc1O	Cycloheximide cs 12.4 (no result: MARV entry inh, Vaccinia Venus, Vaccinia mCherry, LASV entry inh)
O=C1[C@H]2[C@H]3[C@H](O)[C@H](O)C/C(=N\OCc4ccccc4)[C@H]3CC[C@H]2C(=O)N1C1CCCCC1	none (no result: Shiga inhibitor, Vaccinia Venus, Vaccinia mCherry, Cycloheximide cs, LASV entry inh)
O[C@@H]1CN=C2Sc3ccccc3N2C1	none (no result: Shiga inhibitor, Vaccinia Venus, Vaccinia mCherry, Cycloheximide cs, LASV entry inh)
CC(=O)c1ccc(NC(=O)N2CCc3ccccc3C2)cc1	Shiga inhibitor 109, Cycloheximide cs 29
CCOc1ccc(-c2nn(-c3ccccc3)cc2C2NC(=O)NC(C)=C2C(=O)OC(C)C)cc1 (stereo not drawn)	MARV entry inh inconclusive (no result: Shiga inhibitor, Cycloheximide cs)
COc1ccc(/C=C2/CCCC(CN(C)C)C2=O)cc1 (stereo not drawn)	none (no result: Shiga inhibitor, Cycloheximide cs)
CCN(Cc1ccc(OC)c(F)c1)C(=O)c1cc2ccccc2o1	Cycloheximide cs 18
COc1ccc(-c2nn(-c3ccccc3)cc2CNC[C@H]2O[C@@H](n3ccc(=O)[nH]c3=O)[C@H](O)[C@@H]2O)cc1	none (no result: Shiga inhibitor, MARV entry inh, Cycloheximide cs, LASV entry inh)
O=C(c1ccccc1Cl)N(C(=O)c1ccccc1Cl)c1nccc(-c2cccs2)n1	MARV entry inh inconclusive (no result: Vaccinia Venus, Vaccinia mCherry)
CCCCn1nnc(NC(=S)NC(=O)c2cccs2)n1	Shiga inhibitor 115, MARV entry inh inconclusive, Vaccinia Venus 2.2µM, Vaccinia mCherry inconclusive, Cycloheximide cs 28
Cc1ccc(N2CCN(c3nc4ccc(C)cc4n4nnnc34)CC2)c(C)c1	LASV entry inh inconclusive (no result: Shiga inhibitor, MARV entry inh, Cycloheximide cs)
CCCCn1cc(S(=O)(=O)c2ccc(OC)cc2)c(=O)c2cc(F)c(F)cc21	none (no result: Shiga inhibitor, Cycloheximide cs)
Cc1ccc(NC(=O)c2ccc3c(c2)OCO3)cc1Cl	Shiga inhibitor 90, Cycloheximide cs 45 (no result: MARV entry inh, Vaccinia Venus, Vaccinia mCherry, LASV entry inh)
O=C(CNC(=O)c1ccccc1F)NCCN1C(=O)S/C(=C\c2ccccc2Cl)C1=O	none
Cc1cc(N/N=C/c2ccc(O)cc2O)c2ccccc2n1	none (no result: MARV entry inh, Vaccinia Venus, Vaccinia mCherry, LASV entry inh)
CCOC(=O)c1c(N)sc(C(N)=O)c1C	none
C[N+](C)(C)CC1CCCC(C[N+](C)(C)C)C1=O (stereo not drawn)	MARV entry inh 10µM, LASV entry inh inconclusive (no result: Shiga inhibitor, Cycloheximide cs)
Cc1ccc(Cc2cnc(N3C(=N)SC(c4ccccc4)C3=O)s2)cc1 (stereo not drawn)	MARV entry inh inconclusive
O=C(Nc1nc2c(F)cc(F)cc2s1)c1ccc([N+](=O)[O-])o1	Shiga inhibitor 50.5, Vaccinia Venus 10µM, Vaccinia mCherry 12.6µM, Cycloheximide cs 25.6 (no result: MARV entry inh, LASV entry inh)
O=C(c1ccc(-c2cccc(Cl)c2Cl)o1)N1CCOCC1	Shiga inhibitor 133, MARV entry inh inconclusive, Cycloheximide cs 37, LASV entry inh inconclusive
Cc1nn(-c2ccccc2Cl)c(Cl)c1/C=N/Nc1nc2ccccc2s1	Shiga inhibitor 170, MARV entry inh 0.033µM, Cycloheximide cs 104, LASV entry inh 1.1µM
COc1ccc(/C=C/C(=O)NCC2COc3ccccc3O2)c(OC)c1 (stereo not drawn)	Shiga inhibitor 46, Cycloheximide cs 20
Cc1ccc(CNC(=O)c2cc3sccc3n2Cc2ccc(Cl)cc2)cc1	none (no result: Shiga inhibitor, Cycloheximide cs)
Cc1nn(-c2ccccc2)c(Cl)c1/C=N/NC(=O)OC(C)(C)C	Shiga inhibitor 71, MARV entry inh inconclusive, Cycloheximide cs 38, LASV entry inh inconclusive
CC(C)(C)NC(=O)C(OC(=O)c1cccs1)c1ccccc1 (stereo not drawn)	Cycloheximide cs 22 (no result: MARV entry inh, LASV entry inh)
COc1ccc(-c2cnc(C)o2)cc1S(=O)(=O)Nc1c(C)cc(C)cc1C	none (no result: Shiga inhibitor, MARV entry inh, Cycloheximide cs)
CCCCC/C=C\C\C=C/C=C/C=C/[C@@H](SC[C@H](N)C(=O)NCC(=O)O)[C@@H](O)CCCC(=O)O	none (no result: Shiga inhibitor, MARV entry inh, Cycloheximide cs, LASV entry inh)
O=C(C1CCC1)N1CCc2cc(S(=O)(=O)Nc3ccc4c(c3)OCCO4)ccc21	Vaccinia Venus inconclusive
COc1cc(C=O)ccc1OCCCOc1ccccc1[N+](=O)[O-]	Shiga inhibitor 64, Cycloheximide cs 48
CC(/C=C/c1ccco1)=N\NC(=O)c1cccc(Cl)c1	Cycloheximide cs 35
C/[N+]([O-])=C\CC(=O)c1ccc(-c2ccccc2)cc1	Cycloheximide cs 24.5
CCCCNc1nc2ccccc2[nH]1	Cycloheximide cs 22 (no result: Vaccinia mCherry)
